These results are taken from PubChem BioAssay.

The source made the active and inactive calls. Unless noted, no rule for the calls is given here.

The subject of experiment [1] is Wnt5a (protein binding on small-molecule microarray). In words: small molecules binding Wnt5a protein – biophysical, small-molecule microarray, 635/667 nm fluorescence, primary screen (AID 1142).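 Also: fluorescence read at 667 nm with signal to noise per printed feature.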 Particulars: 635 nm fluorescence, higher = more signal.
Experiment [2] can be described thus: ATP-based viability of Huh7 replicon cells – cell-based, CellTiter-Glo luminescence, basal, 48 h, cytotoxicity control for HCV replication inhibitor project, primary screen (AID 1143).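 Also: Huh7 hepatoma cells carrying a hepatitis C replication reporter with no stimulus; test concentration not given here.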 Conditions: higher = more signal, called active from +8 up or from −8 down. A general note: A replicon is a self-replicating genome or part of one, used to study replication in cells.

A short description of experiment [3]: Pseudomonas biofilm growth suppression – PAO1 strain, BacTiter-Glo luminescence, LB-PBS, primary screen (AID 1144). Conditions: P. aeruginosa PAO1 biofilm, 12 h, higher = more signal.
Experiment [4] is described as follows: basal CRE-LacZ reporter activity in PC12 – cell-based, unstimulated, primary screen (AID 1145). Particulars: no forskolin, luminescence, 4.5 h, higher = more signal, called active from +8 up or from −8 down.
Experiment [5] can be described thus: forskolin-driven CRE-LacZ activity in PC12 – cell-based, CRE-LacZ reporter, forskolin-stimulated, primary screen (AID 1146).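 Also: PC12 cells with 6xCRE LacZ reporter stimulated by forskolin 10 µM; beta-galactosidase reporter signal reflecting CREB driven transcription.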 Particulars: luminescence, 4.5 h, higher = more signal, called active from +8 up or from −8 down.
Experiment [6] deals with Streptavidin (Streptomyces avidinii) (UniProt P22629). In words: compounds binding control protein streptavidin – biophysical, small-molecule microarray, 635/667 nm fluorescence, artefact control for SMM compound annotation, primary screen (AID 1147).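 Also: signal reflects streptavidin binding to arrayed compounds as a control protein.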 Conditions: higher = more signal.
Sequence of Streptavidin (Streptomyces avidinii) (P22629 whole entry, looked up): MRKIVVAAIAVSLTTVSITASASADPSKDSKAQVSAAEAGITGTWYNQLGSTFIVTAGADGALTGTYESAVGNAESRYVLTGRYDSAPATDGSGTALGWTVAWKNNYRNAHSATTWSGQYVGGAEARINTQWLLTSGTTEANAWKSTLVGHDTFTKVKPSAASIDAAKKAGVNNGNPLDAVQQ
Experiment [7] in a line: probe aInhba binding on compound microarray – biochemical, small-molecule microarray, 635/667 nm fluorescence, primary screen (AID 1148).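 Also: score merges 667nm spot fluorescence with signal-to-noise for antibody binding to printed compounds.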 Particulars: higher = more signal.
The target of experiment [8] is Torsin-1A (Homo sapiens) (UniProt O14656). In words: TOR1A wild-type binding on microarray – cell lysate, small-molecule microarray, lysate, 635/667 nm, primary screen (AID 1149). Conditions: COS7 hTOR1A-WT lysate, 635 nm fluorescence, higher = more signal.
Sequence of Torsin-1A (Homo sapiens) (O14656 whole entry, looked up): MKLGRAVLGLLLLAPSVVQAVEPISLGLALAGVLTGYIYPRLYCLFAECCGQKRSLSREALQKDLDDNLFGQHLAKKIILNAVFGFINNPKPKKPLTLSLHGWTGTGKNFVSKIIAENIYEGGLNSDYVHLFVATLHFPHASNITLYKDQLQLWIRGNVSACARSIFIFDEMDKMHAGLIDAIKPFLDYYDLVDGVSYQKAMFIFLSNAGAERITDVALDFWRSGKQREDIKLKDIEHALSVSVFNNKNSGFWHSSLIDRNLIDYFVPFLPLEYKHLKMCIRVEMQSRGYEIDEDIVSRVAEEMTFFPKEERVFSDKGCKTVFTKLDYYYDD
The target is the same in experiment [9]. In words: torsin A mutant lysate binding on microarrays – cell lysate, small-molecule microarray, COS7 lysate, 635/667 nm fluorescence, primary screen (AID 1150).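 Also: score pools 667 nm emission and signal to noise measuring lysate protein binding.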 Conditions: COS7 hTOR1A mutant lysate, 635 nm fluorescence, higher = more signal.
The test system of experiment [10] is Sonic hedgehog protein (Shh). In words: Sonic hedgehog microarray binding compounds – biochemical, small-molecule microarray, 635/667 nm fluorescence, primary screen (AID 1151).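 Also: Shh protein binding to compounds spotted on small-molecule microarray slides; score combines spot fluorescence intensity with signal-to-noise across triplicate slides.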 Conditions: 635 nm fluorescence, higher = more signal.

As for `CCCC(=O)N(CCc1c[nH]c2ccccc12)[C@@H]1CC(C(=O)NCCO)=C[C@H](Oc2c(I)cc(CO)cc2OC)[C@H]1O`, the composite z-score in [1] is -0.0727; in experiment [6] it was -0.268; in experiment [7] it was -0.128; with Torsin-1A (Homo sapiens) [8], -0.24; with Torsin-1A (Homo sapiens) [9], 0.0165; in experiment [10] it was -0.251. Besides, the z-score in experiment [2] was -0.0737 (inactive); in [3] it was -0.396 (inactive); in experiment [4] it was 0.486 (inactive); in [5], -0.887 (inactive).

As for `CCCCCCCCCCC(O)C1C=CC2C(=O)NC(=O)C2N1Nc1ccc(Cl)cc1Cl` (stereo not given), the composite z-score in [1] was 0.333; in [6] it was -0.261; in [7], -0.0131; with Torsin-1A (Homo sapiens) [8], -1.76; with Torsin-1A (Homo sapiens) [9], 0.0193; in experiment [10], -0.349. The z-score is -1.95 (inactive) in [2], -0.0821 (inactive) in experiment [3], -0.136 (inactive) in experiment [4] and -0.407 (inactive) in experiment [5].

For `COC(=O)[C@@]1(Cc2ccc(F)cc2)[C@H]2c3cc(C(=O)N(C)C)n(Cc4cc(C)n(C)n4)c3C[C@H]2CN1C(=O)c1ccccc1`, the composite z-score was 0.692 in experiment [1]; 0.678 in [6]; 0.302 in experiment [7]; 0.149 with Torsin-1A (Homo sapiens) [8]; 0.0322 with Torsin-1A (Homo sapiens) [9]; 0.303 in experiment [10]. Besides, the z-score is -0.617 (inactive) in experiment [2], -0.0119 (inactive) in [3], 0.779 (inactive) in experiment [4] and 0.455 (inactive) in [5].

In the case of `COC(=O)[C@]1(CCC(=O)OC(C)(C)C)N=C(c2ccc(OCCCO)cc2)O[C@@H]1c1ccccc1`, the composite z-score in [1] is -0.102; in experiment [6] it was -0.98; in experiment [7], 0.154; with Torsin-1A (Homo sapiens) [8], -0.927; with Torsin-1A (Homo sapiens) [9], -0.343; in experiment [10], 0.169. The z-score in [2] was -4.76 (inactive); in experiment [3] it was 0.314 (inactive); in [4], 2.39 (inactive); in [5], -0.0673 (inactive).

With `COCCOC(=O)N1C(=O)[C@@]2(c3ccccc31)[C@H](C(=O)N1CCc3cc(OC)c(OC)cc3C1)[C@H]1C(=O)O[C@H](c3ccccc3)[C@H](c3ccccc3)N1[C@@H]2c1ccc(O)cc1`, the composite z-score in experiment [1] was 0.622; in [6] it was 1.39; in experiment [7], -0.0889; with Torsin-1A (Homo sapiens) [8] it was 1.06; with Torsin-1A (Homo sapiens) [9] it was 1.31; in [10], 1.96. For the same compound, the z-score in [2] is -3.5 (inactive); in experiment [3], -0.726 (inactive); in [4] it was -0.0515 (inactive); in experiment [5], 2.99 (inactive).

With `C[N+](C)(C)CCCCCCNC(=O)[C@H]1C[C@H]2C(=O)N[C@@H](Cc3ccccc3)C(=O)N2[C@H]1c1cccc(OCCO)c1`, the composite z-score in experiment [1] was 0.385; in [6], -0.563; in [7], 0.0176; with Torsin-1A (Homo sapiens) [8] it was 1.12; with Torsin-1A (Homo sapiens) [9], 1.24; in [10] it was 2.08. Also, the z-score in [2] is -0.236 (inactive); in experiment [3], -0.278 (inactive); in experiment [4], -0.252 (inactive); in experiment [5], -0.54 (inactive).

With `CCC(CC)C(O)C1C=CC2C(=O)N(c3ccccc3)C(=O)C2N1Nc1ccccc1` (stereo not given), the composite z-score in experiment [1] is 0.213; in experiment [6], 1.21; in experiment [7] it was 0.948; in the experiment with Torsin-1A (Homo sapiens) [8] it was -0.0952; with Torsin-1A (Homo sapiens) [9], 0.423; in experiment [10], 0.494. For the same compound, the z-score in experiment [2] was -0.125 (inactive); in experiment [3], -1.63 (inactive); in experiment [4], 1.01 (inactive); in [5], -0.814 (inactive).

`O=C(O)[C@@]1(CCS(=O)(=O)c2ccccc2)N=C(c2ccc(OCCCO)cc2)O[C@H]1c1ccccc1`: the composite z-score was -0.111 in experiment [1]; 1.34 in experiment [6]; 0.102 in experiment [7]; 1.43 in the experiment with Torsin-1A (Homo sapiens) [8]; 1.79 in the experiment with Torsin-1A (Homo sapiens) [9]; -0.338 in experiment [10]. Moreover, the z-score in experiment [2] was -0.798 (inactive); in experiment [3], 0.0288 (inactive); in experiment [4] it was -0.23 (inactive); in experiment [5], -0.324 (inactive).

Turning to `CN(C)CCCC[C@@H]1NC(=O)[C@H]2C[C@@H](C(=O)NCCCCCN)[C@@H](c3cccc(OCCO)c3)N2C1=O`, the composite z-score in experiment [1] came out at 0.456; in experiment [6], 1.13; in experiment [7], 0.495; with Torsin-1A (Homo sapiens) [8] it was 1.99; with Torsin-1A (Homo sapiens) [9] it was 2.15; in experiment [10], 1.28. Moreover, the z-score was -1.01 (inactive) in experiment [2], 0.767 (inactive) in experiment [3], 0.155 (inactive) in experiment [4] and 0.421 (inactive) in [5].

`COCCOC(=O)N1C(=O)[C@@]2(c3ccccc31)[C@H](c1ccc(OCCO)cc1)N1[C@H](c3ccccc3)[C@H](c3ccccc3)OC(=O)[C@H]1[C@@H]2C(=O)N1CCc2cc(OC)c(OC)cc2C1`: the composite z-score in [1] came to 0.349; in experiment [6], 0.743; in experiment [7], 0.505; in the experiment with Torsin-1A (Homo sapiens) [8], 0.518; with Torsin-1A (Homo sapiens) [9], 0.153; in [10] it was 1.84. In addition, the z-score in [2] was -2.12 (inactive); in experiment [3] it was -1.28 (inactive); in experiment [4], 0.623 (inactive); in [5], 2.12 (inactive).

Take `CCN(CC)c1ccc(N2CC=CC34O[C@@H]5C=CCOC(=O)[C@@H]5[C@H]3C(=O)N(CCCCCCO)[C@@H]4C2=O)cc1` (stereo not given in full): the composite z-score was -0.452 in experiment [1]; -0.881 in experiment [6]; -0.154 in [7]; 0.914 with Torsin-1A (Homo sapiens) [8]; 0.339 with Torsin-1A (Homo sapiens) [9]; -0.326 in experiment [10]. Besides, the z-score is -0.289 (inactive) in [2], -0.593 (inactive) in experiment [3], -0.488 (inactive) in [4] and -1.57 (inactive) in [5].

As to `C=CCNC(=O)[C@H]1[C@@H]2C(=O)O[C@@H](c3ccccc3)[C@@H](c3ccccc3)N2[C@@H](c2ccc(O)cc2)[C@]12C(=O)Nc1ccc(C#CCCO)cc12`, the composite z-score in experiment [1] is -0.169; in experiment [6], -0.374; in experiment [7] it was -0.152; with Torsin-1A (Homo sapiens) [8], -0.944; with Torsin-1A (Homo sapiens) [9] it was -0.187; in [10], 0.717. Besides, the z-score in experiment [2] was 0.0368 (inactive); in experiment [3], 0.722 (inactive); in [4], 0.452 (inactive); in experiment [5], -0.67 (inactive).

For the compound `C=CCC(OC(C)=O)[C@@H]1[C@@H](N(Cc2ccc(-c3cccc(C(F)(F)F)c3)o2)C(=O)c2cccc3ccccc23)c2cc(OCCCO)ccc2N1C(=O)Cc1ccc2ccccc2c1` (stereo not given in full), the composite z-score in experiment [1] was -0.078; in experiment [6], -0.253; in [7], 0.374; with Torsin-1A (Homo sapiens) [8], 1.34; with Torsin-1A (Homo sapiens) [9] it was -0.361; in [10], 0.248. Further, the z-score is -0.952 (inactive) in experiment [2], 0.318 (inactive) in experiment [3], 0.307 (inactive) in experiment [4] and 0.848 (inactive) in experiment [5].

As for `C[N+](C)(C)CCCC[C@@H]1NC(=O)[C@H]2C[C@@H](C(=O)NCCCCCCNC(=O)CS)[C@@H](c3ccc(O)cc3)N2C1=O`, the composite z-score is -0.195 in experiment [1]; -1.48 in [6]; -0.024 in experiment [7]; 2.12 with Torsin-1A (Homo sapiens) [8]; 1.3 with Torsin-1A (Homo sapiens) [9]; 0.801 in experiment [10]. The z-score in experiment [2] is -0.798 (inactive); in [3] it was -0.15 (inactive); in experiment [4], -0.947 (inactive); in experiment [5], -0.549 (inactive).
